# From PubChem BioAssay (NCATS)
# Inconclusive results are not listed. Entries that show only a call come without a potency. The source made the active and inactive calls. Unless noted, calls come from the whole dose curve.
# Key:
# [1] = qHTS for Inhibitors of the Functional Ribonucleoprotein Complex (vRNP) of Lassa (LASV) Arenavirus: LASV Primary Screen - GLuc reporter signal (AID 1347082; calls by dose curve; tested in HEK293 reporter line; note: nearly all actives have a fitted effect of over 60% in size; note: potency is the fitted concentration of half-maximal effect)
# [2] = qHTS for Inhibitors of the Functional Ribonucleoprotein Complex (vRNP) of Lassa (LASV) Arenavirus: Viability assay - alamar blue signal for LASV Primary Screen (AID 1347083; calls by dose curve; tested in HEK293 reporter line; note: nearly all actives have a fitted effect of over 80% in size; note: potency is the fitted concentration of half-maximal effect)
# [3] = Cytotoxicity counterscreen for inhibitors of SARS-CoV-2 cell entry (AID 1645845); note: nearly all actives have a fitted effect of over 50% in size; note: potency is the fitted concentration of half-maximal effect
# Method in brief: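 Counterscreen run in the same HEK293-ACE2 line as the pseudotyped-particle entry assay, without particles. Viability after 48 h at 37 C was read as ATP luminescence, scaled between cell-containing and cell-free wells.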
# [4] = Primary qHTS to identify inhibitors of SARS-CoV-2 cell entry (AID 1645846); settings: activity change, negative = inhibition: at 57.1 µM (top of the series) unless noted; note: nearly all actives have a fitted effect of over 45% in size; note: potency is the fitted concentration of half-maximal effect
# Method in brief: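 Entry measured by luciferase signal 48 h after adding SARS-CoV-2-S pseudotyped MLV particles to HEK293-ACE2 cells preincubated 1 h with compounds. Normalisation: bald particles and spike particles.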
# [5] = qHTS for Inhibitors of the Functional Ribonucleoprotein Complex (vRNP) of Lymphocytic Choriomeningitis Arenaviruses (LCMV): Viability assay - alamar blue signal for LCMV Primary Screen (AID 1347085; calls by dose curve; tested in HEK293 reporter line; note: nearly all actives have a fitted effect of over 80% in size)
# [6] = Validation screen for inhibitors of Lassa infection (AID 463096)
# [7] = Inducers of the Endoplasmic Reticulum Stress Response (ERSR) in human glioma: Validation (AID 504836; active = well fitted curve in the direction sought with a large enough effect)
# Method in brief: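 Stably transfected U87-MG glioma cells carrying a GRP78-based luciferase sensor; 16 h compound incubation. Luminescence end-point read 10 min after Bright-Glo addition at room temperature.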
# [8] = biological target: Nucleoprotein (Lymphocytic choriomeningitis virus (strain Armstrong)) (UniProt P09992); test: qHTS for Inhibitors of the Functional Ribonucleoprotein Complex (vRNP) of Lymphocytic Choriomeningitis Arenaviruses (LCMV): LCMV Primary Screen - GLuc reporter signal (AID 1347086); note: nearly all actives have a fitted effect of over 70% in size
# Nucleoprotein (Lymphocytic choriomeningitis virus (strain Armstrong)), sequence (P09992 whole entry, looked up): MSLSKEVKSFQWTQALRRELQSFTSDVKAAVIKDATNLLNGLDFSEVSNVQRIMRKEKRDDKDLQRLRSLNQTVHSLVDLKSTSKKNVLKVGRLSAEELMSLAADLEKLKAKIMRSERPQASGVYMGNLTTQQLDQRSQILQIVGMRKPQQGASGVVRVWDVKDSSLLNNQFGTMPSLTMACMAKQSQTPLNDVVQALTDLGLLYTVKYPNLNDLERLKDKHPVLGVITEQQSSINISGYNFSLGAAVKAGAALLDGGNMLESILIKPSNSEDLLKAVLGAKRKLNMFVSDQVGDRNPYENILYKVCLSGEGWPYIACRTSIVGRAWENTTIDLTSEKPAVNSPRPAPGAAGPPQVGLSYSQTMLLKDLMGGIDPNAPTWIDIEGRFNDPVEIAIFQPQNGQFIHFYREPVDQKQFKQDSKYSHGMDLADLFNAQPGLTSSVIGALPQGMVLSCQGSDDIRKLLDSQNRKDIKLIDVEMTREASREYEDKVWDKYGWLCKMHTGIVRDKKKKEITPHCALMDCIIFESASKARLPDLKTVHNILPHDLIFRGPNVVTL
compound,measurement,setting,value
CC(C)C[C@H](NC(=O)CNC(=O)c1cc(Cl)ccc1Cl)B1OC(=O)CC(CC(=O)O)(C(=O)O)O1 (stereo partly specified),Potency,[1],7.69 µM (active)
same,Potency,[2],1.93 µM (active)
same,Potency,[3],0.891 µM (active)
same,"activity change, negative = inhibition",[4],-99.4%
O=C(C=Cc1ccccc1O)c1ccccc1O,Potency,[1],inactive
same,Potency,[5],inactive
O=C1c2c(O)cc(O)cc2OC(c2ccc(O)c(O)c2)C1O (stereo unspecified),Potency,[6],inactive
same,outcome,[7],inactive
same,Potency,[1],inactive
same,Potency,[2],inactive
same,Potency,[3],inactive
same,"activity change, negative = inhibition",[4],4.53%
CN(Cc1nc2c(N)nc(N)nc2[nH]c1=O)c1ccc(C(=O)NC(CCC(=O)O)C(=O)O)cc1 (stereo unspecified),Potency,[1],inactive
same,Potency,[5],inactive
same,Potency,[8],inactive
CCc1ccc(/C=C2/SC(=S)NC2=O)cc1,outcome,[7],inactive
same,Potency,[1],inactive
same,Potency,[2],inactive
same,Potency,[3],10 µM (active)
same,Potency,[4],31.6 µM (active)
COc1cc2c(c(OC)c1OC)-c1ccc(OC)c(=O)cc1[C@@H](NC=O)CC2,Potency,[1],35.5 µM (active)
same,Potency,[5],inactive
same,Potency,[8],inactive
C=C1C(=O)O[C@H]2[C@H]1[C@H](OC(=O)/C(C)=C\C)C[C@]1(CO1)[C@@H]1[C@H](OC(C)=O)C=C(C)[C@]21O,Potency,[1],inactive
same,Potency,[5],inactive
same,Potency,[8],inactive
